Reference: PubChem BioAssay (NCATS)
Inconclusive results are not listed. Unmarked numbers belong to inactive results. The source made the active and inactive calls. The call rests on the fitted dose curve; in most records, active means well fitted inhibition curve with a large enough effect; inconclusive means small, poorly fitted or top-dose-only effect; inactive means flat fitted curve, though single readings scatter.
Potency means the concentration at half of the fitted maximal effect.

What follows are molecules tested on CP265 (assay: qHTS profiling for inhibitors of Plasmodium falciparum proliferation (AID 504749; further: nearly all actives have a fitted effect of over 60% in size;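 on activity, negative = inhibition: 0% = DMSO vehicle and full inhibition = artemisinin control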)). Conditions: P. falciparum in erythrocytes, SYBR Green DNA, 72 h; series mostly up to 12.8 µM; activity, negative = inhibition: at the top concentration.
How it was run: (§1)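 Fluorescence of SYBR Green-bound parasite DNA, read at 485/535 nm, served as the growth measure. Infected erythrocytes were cultured with compound 72 h; artemisinin (0.29 uM) and DMSO wells defined the normalization range.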
For `CC1(C)S[C@H]2C(NC(=O)[C@@H](N)c3ccc(O)cc3)C(=O)N2[C@@H]1C(=O)O` (stereo partly specified), the “activity, negative = inhibition” value was 7.16% [at 28.7 µM].
With `CN(C)CCc1c[nH]c2ccc(CC3COC(=O)N3)cc12` (stereo unspecified) the “activity, negative = inhibition” value was 2.35% [at 28.7 µM].
With `C[C@@]12CCC(=O)C=C1C=CC1C2CC[C@]2(C)C1CC[C@@]21CCC(=O)O1` (stereo partly specified) the “activity, negative = inhibition” value was -11.8% [at 28.7 µM].
For `NC(CCC(=O)N[C@@H](CS)C(=O)NCC(=O)O)C(=O)O` (stereo partly specified), the Potency was 7.94 µM (active).
`CC(C)Oc1ccc2c(=O)cc(-c3ccccc3)oc2c1` was tested, and the “activity, negative = inhibition” value was -25.6% [at 28.7 µM].
For `CCCCCCCCCc1ccc(OCCOCCOCCOCCOCCOCCOCCOCCOCCO)cc1`, the “activity, negative = inhibition” value was -28.5% [at 28.7 µM].
With `N[C@@H]1C(O)OC(CO)C(O)C1O` (stereo partly specified) the “activity, negative = inhibition” value was -0.665% [at 28.7 µM].
With `C=Cc1c(C)/c2[n-]/c1=C\c1[n-]c(c(CC)c1C)/C=c1\[n-]c3c(c1C)C(=O)C(C(=O)[O-])C=3c1[n-]c(c(C)c1CCC(=O)[O-])\C=2.[Cu].[Na+].[Na+]` (stereo unspecified) the “activity, negative = inhibition” value was -27.3% [at 28.7 µM].
`CC(=O)[C@]1(O)CCC2C3C=C(Cl)C4=CC(=O)C5CC5[C@@]4(C)C3CC[C@]21C` (stereo partly specified) was tested, and the “activity, negative = inhibition” value was 1.02% [at 28.7 µM].
`C[C@@]12C=CC(=O)C=C1CCC1C3CC(O)[C@@](O)(C(=O)CO)[C@]3(C)CC(O)[C@]12F` (stereo partly specified) was tested, and the “activity, negative = inhibition” value was 8.9% [at 28.7 µM].
In the case of `CCC1OC(=O)C(C)[C@@H](O[C@H]2C[C@@](C)(OC)C(O)C(C)O2)C(C)[C@@H](O[C@@H]2OC(C)CC(N(C)C)C2O)[C@@](C)(O)CC(C)C(=O)[C@@H](C)C(O)[C@]1(C)O` (stereo partly specified), the “activity, negative = inhibition” value is reported as -3.82% [at 28.7 µM].
In the case of `CC1C2CCC3C4CC=C5CC(N(C)C)CC[C@@]5(C)C4CC[C@@]32CN1C` (stereo partly specified), the “activity, negative = inhibition” value is reported as -4.77% [at 28.7 µM].
For `CCC(C)C(=O)OC1CC(O)C=C2C=CC(C)C(CCC(O)CC(O)CC(=O)O)C21` (stereo unspecified), the “activity, negative = inhibition” value was 3.33% [at 28.7 µM].
With `OCC1OC(n2cnc3c(=S)nc[nH]c32)C(O)C1O` (stereo unspecified) the “activity, negative = inhibition” value was -12.9% [at 28.7 µM].

What follows are molecules tested on CP266 in the same assay as above. Conditions: P. falciparum in erythrocytes, SYBR Green DNA, 72 h; series mostly up to 12.8 µM; activity, negative = inhibition: at the top concentration.
How it was run: as §1
`CC1(C)S[C@H]2C(NC(=O)[C@@H](N)c3ccc(O)cc3)C(=O)N2[C@@H]1C(=O)O` (stereo partly specified) was tested, and the “activity, negative = inhibition” value was 0.246% [at 28.7 µM].
For `C[C@@]12CCC(=O)C=C1C=CC1C2CC[C@]2(C)C1CC[C@@]21CCC(=O)O1` (stereo partly specified), the “activity, negative = inhibition” value was -0.348% [at 28.7 µM].
`NC(CCC(=O)N[C@@H](CS)C(=O)NCC(=O)O)C(=O)O` (stereo partly specified) was tested, and the “activity, negative = inhibition” value was -4.04% [at 28.7 µM].
In the case of `CC(C)Oc1ccc2c(=O)cc(-c3ccccc3)oc2c1`, the “activity, negative = inhibition” value is reported as -4.88% [at 28.7 µM].
`CCCCCCCCCc1ccc(OCCOCCOCCOCCOCCOCCOCCOCCOCCO)cc1` was tested, and the “activity, negative = inhibition” value was -0.17% [at 28.7 µM].
For `CC(=O)O[C@@]1(C(C)=O)CCC2C3CC(C)C4=CC(=O)CC[C@@]4(C)C3CC[C@]21C` (stereo partly specified), the “activity, negative = inhibition” value was 10.7% [at 28.7 µM].
`N[C@@H]1C(O)OC(CO)C(O)C1O` (stereo partly specified) was tested, and the “activity, negative = inhibition” value was -16.1% [at 28.7 µM].
In the case of `CC(=O)OCC(=O)[C@@]12OC3(CCCC3)OC1CC1C3CCC4=CC(=O)C=C[C@@]4(C)[C@]3(F)C(O)C[C@]12C` (stereo partly specified), the “activity, negative = inhibition” value is reported as 6.9% [at 28.7 µM].
For `C=Cc1c(C)/c2[n-]/c1=C\c1[n-]c(c(CC)c1C)/C=c1\[n-]c3c(c1C)C(=O)C(C(=O)[O-])C=3c1[n-]c(c(C)c1CCC(=O)[O-])\C=2.[Cu].[Na+].[Na+]` (stereo unspecified), the “activity, negative = inhibition” value was -9.8% [at 28.7 µM].
For `CC(=O)[C@]1(O)CCC2C3C=C(Cl)C4=CC(=O)C5CC5[C@@]4(C)C3CC[C@]21C` (stereo partly specified), the “activity, negative = inhibition” value was 0.284% [at 28.7 µM].
With `COC1OC(CO)C(OC2OC(C(=O)O)C(OC3OC(COS(=O)(=O)O)C(OC4OC(C(=O)O)C(OC5OC(CO)C(OC6OC(C(=O)O)C(OC7OC(COS(=O)(=O)O)C(OC8OC(C(=O)O)=C[C@H](O)C8OS(=O)(=O)O)C(O)C7NC(C)=O)[C@@H](O)C6O)C(O)C5NC(C)=O)[C@@H](O)C4O)C(O)C3NC(C)=O)[C@@H](O)C2O)C(O)C1NC(C)=O` (stereo partly specified) the “activity, negative = inhibition” value was -7.67% [at 28.7 µM].
`C[C@@]12C=CC(=O)C=C1CCC1C3CC(O)[C@@](O)(C(=O)CO)[C@]3(C)CC(O)[C@]12F` (stereo partly specified) was tested, and the “activity, negative = inhibition” value was 9.77% [at 28.7 µM].
In the case of `CCC1OC(=O)C(C)[C@@H](O[C@H]2C[C@@](C)(OC)C(O)C(C)O2)C(C)[C@@H](O[C@@H]2OC(C)CC(N(C)C)C2O)[C@@](C)(O)CC(C)C(=O)[C@@H](C)C(O)[C@]1(C)O` (stereo partly specified), the “activity, negative = inhibition” value is reported as 0.573% [at 28.7 µM].
With `CC1C2CCC3C4CC=C5CC(N(C)C)CC[C@@]5(C)C4CC[C@@]32CN1C` (stereo partly specified) the “activity, negative = inhibition” value was -5.3% [at 28.7 µM].
`COC1CC(O[C@H]2/C(C)=C/CC3CC(C[C@]4(CCC(C)C(C5CCCCC5)O4)O3)OC(=O)[C@H]3C=C(C)/C(=N/O)C4OC/C(=C\C=C\[C@@H]2C)[C@@]43O)OC(C)C1O` (stereo partly specified) was tested, and the “activity, negative = inhibition” value was -1.46% [at 28.7 µM].
With `CCC(C)C(=O)OC1CC(O)C=C2C=CC(C)C(CCC(O)CC(O)CC(=O)O)C21` (stereo unspecified) the “activity, negative = inhibition” value was 18.2% [at 28.7 µM].
In the case of `OCC1OC(n2cnc3c(=S)nc[nH]c32)C(O)C1O` (stereo unspecified), the “activity, negative = inhibition” value is reported as -0.0162% [at 28.7 µM].
